What was measured:
Conditions in all cases: treatment time: 24 h
HepG2-GM130-SQSTM1 [1] = experiment: lowest phenotypically active concentration; higher = less potent
In short: (§1)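 Each of fifteen gene-edited A549, HepG2 and WPMY1 reporter lines, marked with BFP for segmentation and GFP and RFP/FusionRed, was treated in four wells at 0.3, 1, 3 or 9 µM for 24 h prior to live imaging. Normalisation of per-well live-cell features used solvent control wells. Deviation needed ≥3 of 4 wells beyond the 95th percentile of control Euclidean distances, and reproducibility needed a median replicate Pearson correlation above the 95th percentile of non-replicates. Both were required for phenotypic activity.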

WPMY1-GM130-SQSTM1 [2] = experiment: as above
In short: as §1

A549-ACTB-RAB5A = experiment: phenotypically active (imaging signature differs from DMSO and reproducible) at any of 0.3-9 uM (binary (1 = active, 0 = inactive)); higher = active
In short: as §1

A549-CANX-COX4 = experiment: as above
In short: as §1

A549-GM130-SQSTM1 = experiment: as above
In short: as §1

A549-TP53BP1-CLTA = experiment: as above
In short: as §1

A549-TUBA1B-RELA = experiment: as above
In short: as §1

HepG2-ACTB-RAB5A = experiment: as above
In short: as §1

HepG2-CANX-COX4 = experiment: as above
In short: as §1

HepG2-GM130-SQSTM1 [3] = experiment: as above
In short: as §1

HepG2-TP53BP1-CLTA = experiment: as above
In short: as §1

HepG2-TUBA1B-RELA [4] = experiment: as above
In short: as §1

WPMY1-ACTB-RAB5A [5] = experiment: as above
In short: as §1

WPMY1-CANX-COX4 = experiment: as above
In short: as §1

WPMY1-GM130-SQSTM1 [6] = experiment: as above
In short: as §1

WPMY1-TP53BP1-CLTA = experiment: as above
In short: as §1

WPMY1-TUBA1B-RELA = experiment: as above
In short: as §1

WPMY1-ACTB-RAB5A [7] = experiment: lowest phenotypically active concentration; higher = less potent
In short: as §1

HepG2-TUBA1B-RELA [8] = experiment: as above
In short: as §1

Row | Structure (SMILES) | lowest phenotypically active concentration (HepG2-GM130-SQSTM1 [1]) | lowest phenotypically active concentration (WPMY1-GM130-SQSTM1 [2]) | phenotypically active (A549-ACTB-RAB5A) | phenotypically active (A549-CANX-COX4) | phenotypically active (A549-GM130-SQSTM1) | phenotypically active (A549-TP53BP1-CLTA) | phenotypically active (A549-TUBA1B-RELA) | phenotypically active (HepG2-ACTB-RAB5A) | phenotypically active (HepG2-CANX-COX4) | phenotypically active (HepG2-GM130-SQSTM1 [3]) | phenotypically active (HepG2-TP53BP1-CLTA) | phenotypically active (HepG2-TUBA1B-RELA [4]) | phenotypically active (WPMY1-ACTB-RAB5A [5]) | phenotypically active (WPMY1-CANX-COX4) | phenotypically active (WPMY1-GM130-SQSTM1 [6]) | phenotypically active (WPMY1-TP53BP1-CLTA) | phenotypically active (WPMY1-TUBA1B-RELA) | lowest phenotypically active concentration (WPMY1-ACTB-RAB5A [7]) | lowest phenotypically active concentration (HepG2-TUBA1B-RELA [8])
1 | O=[N+]([O-])c1cc(Cl)ccc1S(=O)(=O)c1ccccc1 | 3 µM | 9 µM | 0 (inactive) | 0 (inactive) | 0 (inactive) | 0 (inactive) | 0 (inactive) | 0 (inactive) | 0 (inactive) | 1 (active) | 0 (inactive) | 0 (inactive) | 0 (inactive) | 0 (inactive) | 1 (active) | 0 (inactive) | 0 (inactive) | – | –
2 | O=C(O)[C@H]1O[C@@H](Oc2cc3oc(-c4ccccc4)cc(=O)c3c(O)c2O)[C@H](O)[C@@H](O)[C@@H]1O [Baicalin] | – | 3 µM | 0 (inactive) | 0 (inactive) | 0 (inactive) | 0 (inactive) | 0 (inactive) | 0 (inactive) | 0 (inactive) | 0 (inactive) | 0 (inactive) | 0 (inactive) | 0 (inactive) | 0 (inactive) | 1 (active) | 0 (inactive) | 0 (inactive) | – | –
3 | CN(C)CCCC1(c2ccc(F)cc2)OCc2cc(C#N)ccc21 (stereo not given) [citalopram] | – | 9 µM | 0 (inactive) | 0 (inactive) | 0 (inactive) | 0 (inactive) | 0 (inactive) | 0 (inactive) | 0 (inactive) | 0 (inactive) | 0 (inactive) | 0 (inactive) | 0 (inactive) | 0 (inactive) | 1 (active) | 0 (inactive) | 0 (inactive) | – | –
4 | CCCCc1c(O)n(-c2ccccc2)n(-c2ccccc2)c1=O [phenylbutazone] | – | ≤ 0.3 µM | 0 (inactive) | 0 (inactive) | 0 (inactive) | 0 (inactive) | 0 (inactive) | 0 (inactive) | 0 (inactive) | 0 (inactive) | 0 (inactive) | 0 (inactive) | 0 (inactive) | 0 (inactive) | 1 (active) | 0 (inactive) | 0 (inactive) | – | –
5 | Cc1ccc(C(=O)Oc2ccc(C(O)CNC(C)(C)C)cc2OC(=O)c2ccc(C)cc2)cc1 (stereo not given) [bitolterol] | – | – | 0 (inactive) | 0 (inactive) | 0 (inactive) | 0 (inactive) | 0 (inactive) | 0 (inactive) | 0 (inactive) | 0 (inactive) | 0 (inactive) | 0 (inactive) | 0 (inactive) | 1 (active) | 0 (inactive) | 0 (inactive) | 0 (inactive) | – | –
6 | O=c1c(O)c(-c2ccc(O)c(O)c2)oc2cc(O)cc(O)c12 [Quercetin] | – | 9 µM | 0 (inactive) | 0 (inactive) | 0 (inactive) | 0 (inactive) | 0 (inactive) | 0 (inactive) | 0 (inactive) | 0 (inactive) | 0 (inactive) | 0 (inactive) | 0 (inactive) | 0 (inactive) | 1 (active) | 0 (inactive) | 0 (inactive) | – | –
7 | CCCN[C@H]1CCc2nc(N)sc2C1 [pramipexole] | – | 9 µM | 0 (inactive) | 0 (inactive) | 0 (inactive) | 0 (inactive) | 0 (inactive) | 0 (inactive) | 0 (inactive) | 0 (inactive) | 0 (inactive) | 0 (inactive) | 0 (inactive) | 0 (inactive) | 1 (active) | 0 (inactive) | 0 (inactive) | – | –
8 | CCN1C(=O)NC(c2ccccc2)C1=O (stereo not given) [ethotoin] | – | – | 0 (inactive) | 0 (inactive) | 0 (inactive) | 0 (inactive) | 0 (inactive) | 0 (inactive) | 0 (inactive) | 0 (inactive) | 0 (inactive) | 0 (inactive) | 1 (active) | 1 (active) | 0 (inactive) | 0 (inactive) | 0 (inactive) | 3 µM | –
9 | O=C(Nc1ccccc1)N1CCC(Cc2cnc3ccccc3c2)CC1 | – | – | 0 (inactive) | 0 (inactive) | 0 (inactive) | 0 (inactive) | 0 (inactive) | 0 (inactive) | 0 (inactive) | 0 (inactive) | 1 (active) | 1 (active) | 0 (inactive) | 0 (inactive) | 0 (inactive) | 0 (inactive) | 0 (inactive) | – | 9 µM
10 | C[C@]12CC[C@@H]3c4ccc(O)cc4CC[C@H]3[C@@H]1CC[C@@H]2OC(=O)CCC1CCCC1 [estradiol cypionate] | – | 9 µM | 0 (inactive) | 0 (inactive) | 0 (inactive) | 0 (inactive) | 0 (inactive) | 0 (inactive) | 0 (inactive) | 0 (inactive) | 0 (inactive) | 0 (inactive) | 0 (inactive) | 0 (inactive) | 1 (active) | 0 (inactive) | 0 (inactive) | – | –

Source: the supplement of paper PMC7411054
